Each structure is given as a SMILES string. Results filed as inconclusive are left out. Entries that show only a call come without a potency. Unmarked numbers belong to inactive results. Calls of active or inactive are those of the source. The call rests on the fitted dose curve; in most records, active means well fitted inhibition curve with a large enough effect; inconclusive means small, poorly fitted or top-dose-only effect; inactive means flat fitted curve, though single readings scatter.

Calcium and integrin-binding protein 1 (Homo sapiens), sequence (Q99828 whole entry, looked up): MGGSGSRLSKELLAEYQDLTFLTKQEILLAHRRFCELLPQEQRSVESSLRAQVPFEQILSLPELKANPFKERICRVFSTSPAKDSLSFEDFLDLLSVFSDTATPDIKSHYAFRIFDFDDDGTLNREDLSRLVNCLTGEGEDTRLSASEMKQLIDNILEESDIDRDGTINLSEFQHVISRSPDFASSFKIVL

The first assay concerns the target Calcium and integrin-binding protein 1 (Homo sapiens) (UniProt Q99828). In words: Primary qHTS for Identification of Calcium Integrin Binding Protein 1 (CIB1) Competitor (AID 1508620).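 Further: GST tagged CIB1 binding a fluorescein labelled alphaIIb integrin peptide tracer; top concentration of the series differs between compounds.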 The following applies: CIB1-GST / FITC-alphaIIb peptide fluorescence polarization; series mostly up to 57.7 µM. In a few lines:
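Fluorescence polarization competition: CIB1-GST (1 uM final) preincubated with compound 15 min at room temperature, then FITC-labeled alphaIIb peptide (100 nM final) added for another 15 min. Polarization read at Ex 480/Em 540.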
For `COc1ccc(CCC(=O)O)c(O[C@@H]2O[C@H](CO)[C@@H](O)[C@H](O)[C@H]2O)c1`, the Potency entry was “inactive”.
Same read-out and setting: then `CC1C2=CC(=O)OC2(O)CC2C1C(OC(=O)c1ccccc1)C(OC(=O)c1ccccc1)C1(O)C2(C)CCC(O)C1(C)C(=O)O` (stereo unspecified), with “inactive”; and `C=C1CCC2(OC1)OC1CC3C4CC=C5CC(O)CC(O[C@@H]6OC[C@H](OC(=O)C(O)C(C)CC)[C@H](O)[C@H]6O[C@@H]6O[C@@H](C)[C@H](O)[C@@H](O)[C@H]6O)C5(C)C4CCC3(C)C1C2C` (stereo partly specified), with “inactive”; and `CC(=O)OC12CC(C)C(O)C1/C=C(/COC1OC(CO)C(O)C(O)C1O)CCC1C(/C=C(\C)C2=O)C1(C)C` (stereo unspecified), with “inactive”.
Turning to `C=C(CCO)C(=O)OCC1OCC(OC(=O)C(=C)CCO[C@@H]2O[C@H](COC(=O)C(=C)CCO[C@@H]3O[C@H](CO)[C@@H](O)[C@H](O)[C@H]3O)[C@@H](O)[C@H](O)[C@H]2O)C(O)C1O` (stereo partly specified), the Potency entry was “inactive”.
Still for that read-out and setting: under `OC[C@H]1O[C@@H](OCc2ccccc2)[C@H](O)[C@@H](O)[C@@H]1O` stands “inactive”; under `CC(C)CC(=O)O[C@@H]1O[C@H](CO)[C@@H](O[C@H]2O[C@H](C)[C@@H](N[C@H]3C=C(CO)[C@@H](O[C@H]4O[C@H](CO)[C@@H](O[C@H]5O[C@H](CO)[C@@H](O[C@H]6O[C@H](CO)[C@@H](O)[C@H](O)[C@H]6O)[C@H](O)[C@H]5O)[C@H](O)[C@H]4O)[C@H](O)[C@H]3O)[C@H](O)[C@H]2O)[C@H](O)[C@H]1O`, “inactive”; under `C=C1C(O)C(O)C2(CC3C(C)=CCC4C(C)(C(=O)O)CCCC34C)OC2C1O` (stereo unspecified), “inactive”.
Same read-out and setting: then `CC1=C2C(=O)C=C(CO)C2C2OC(=O)C(CS(=O)(=O)O)C2C(OC(=O)Cc2ccc(O)cc2)C1` (stereo unspecified), with “inactive”.
The same measure, in the same setting: then `CC1CCC2(C(=O)O)CCC3(C)C(=CCC4C5(C)C[C@@H](O)[C@@H](O)C(C)(CO)C5CCC43C)C2C1(C)O` (stereo partly specified), with “inactive”.
As to `CC1=C2CC(=O)C(C)CC/C=C(\C)CC2OC1=O` (stereo unspecified), the Potency entry was “inactive”.
For `O=C(O)c1ccncc1Nc1nn(CCN2CCC(F)(F)CC2)c2ccc(F)cc12`, the Potency entry was “inactive”.

System in the next assay: not listed separately
In words: Primary qHTS for inhibitors of nuclear receptor binding SET domain protein 2 (NSD2) in an isogenic RCH-ACV NSD2 p.E1099K mutant (9B) (AID 1645876). Further: nearly all actives have a fitted effect of over 70% in size. Further: potency means the concentration at half of the fitted maximal effect. The following applies: RCH-ACV (leukaemia line) NSD2 E1099K (9B) viability, CellTiter-Glo, 72 h; series mostly up to 44.9 µM. Background: Quantitative high-throughput screening tests each substance at several concentrations.
Consider `CCN=C1N[C@@H]2[C@@H](O)[C@H](O)[C@@H](CO)O[C@@H]2S1`, for which the Potency result is “inactive”.
On to `CC(=O)O[C@@]1(C)[C@@H]2CC(=C(C)C)C(=O)C[C@@]2(C)CC[C@H]1OC(=O)C1(C)OC1C` (stereo partly specified), for which the Potency entry is “inactive”.
Same read-out and setting: under `C=C1C(OC(C)=O)[C@@]23CCC4[C@](C)(C(=O)O)CCC[C@@]4(C)[C@]2(O)CC[C@H]1C3` (stereo partly specified) stands “inactive”; under `CC(=O)OC1C(C)C2C(OC3OC(CO)C(O)C(O)C3O)OC=C(C(=O)O)C2C1OC(=O)c1ccccc1` (stereo unspecified), “inactive”; under `C[C@]1(O)CC[C@@H]2C(C(=O)O)=CO[C@@H](O[C@@H]3O[C@H](COC(=O)/C=C/c4ccc(O)c(O)c4)[C@@H](O)[C@H](O)[C@H]3O)[C@@H]21`, “inactive”.
The same measure, in the same setting: under `CC(=O)O[C@H]1C[C@@H](O)C(C)(C)C2C[C@@H](OC(C)=O)[C@]3(C)C(CC[C@@]4(C)[C@H](c5ccoc5)OC(=O)[C@H]5O[C@]543)[C@]21C` (stereo partly specified) stands “inactive”; under `O=C(O)CCc1cc2ccoc2cc1O[C@@H]1O[C@H](CO)[C@@H](O)[C@H](O)[C@H]1O`, “inactive”.
Turning to `CC(C)c1ccc2c(c1)C(O)CC1C(C)(C(=O)O)CCCC21C` (stereo unspecified), the Potency entry was “inactive”.
On the same count and under the same terms, under `COc1cc(CC2COC(c3ccc(OC4OC(CO)C(O)C(O)C4O)c(OC)c3)C2CO)ccc1O` (stereo unspecified) stands “inactive”.
Same read-out and setting: then `CC1(C)CCCC2(C)c3c4c(c(=O)oc(=O)c3=CCC12)=CCC1C(C)(C)CCCC41C` (stereo unspecified), with “inactive”.
Consider `CC1(C)CC[C@]2(C(=O)O[C@@H]3O[C@H](CO)[C@@H](O)[C@H](O)[C@H]3O)CC[C@]3(C)C(=CCC4[C@@]5(C)C[C@@H](O)[C@H](O)[C@@](C)(CO)C5[C@H](O)C[C@]43C)C2C1` (stereo partly specified), for which the Potency entry is “inactive”.
Take `CC(=O)OC[C@]12[C@H](OC(C)=O)[C@H](OC(=O)c3ccccc3)[C@@H]3[C@@H](OC(C)=O)[C@]1(OC3(C)C)[C@H](C)C[C@H](OC(=O)c1ccccc1)[C@@H]2OC(=O)c1ccccc1`: the Potency result is “inactive”.
With `CC[C@H](C)[C@H](NC(=O)[C@H](Cc1ccc(O)cc1)NC(=O)[C@@H](N)C(C)C)C(=O)N[C@@H](Cc1cnc[nH]1)C(=O)N1CCC[C@H]1C(=O)N[C@@H](Cc1ccccc1)C(=O)O`, the outcome is “inactive [at 4.96 µM]”.
For `CC1(C)CC[C@]2(C(=O)O[C@@H]3O[C@H](CO[C@@H]4O[C@H](CO[C@@H]5O[C@H](CO)[C@H](O)[C@H](O)[C@H]5O)[C@@H](O)[C@H](O)[C@H]4O)[C@@H](O)[C@H](O[C@@H]4O[C@H](CO)[C@@H](O)[C@H](O)[C@H]4O)[C@H]3O)[C@H](O)C[C@]3(C)C(=CCC4[C@@]5(C)CC[C@H](O[C@@H]6OC[C@@H](O)[C@H](O)[C@H]6O)[C@@](C)(C(=O)O)C5CC[C@]43C)[C@@H]2C1` (stereo partly specified), the outcome was “inactive [at 9.23 µM]”.
Take `C=C1C(OC(C)=O)CCC2(C)CC3(O)OC(=O)C(C)=C3CC12` (stereo unspecified): the Potency result is “inactive”.
For the compound `C/C=C(/C)C(=O)OC1CC(C)(C)CC2C3=CCC4C5(C)CCC(OC6OC(C)C(OC7OC(C(=O)O)C(O)C(OC8OC(CO)C(O)C(O)C8OC8OC(CO)C(O)C(O)C8O)C7O)C(O)C6O)C(C)(C)C5CCC4(C)C3(C)C(OC(=O)/C=C/C=C/C=C/CCC)C(OC(C)=O)C12CO` (stereo unspecified), the activity change, negative = viability loss is -8.21% [at 9.23 µM].
`CC(C)(Oc1ccc(-c2nc3cc(Cl)ccc3s2)cc1)C(=O)O`: the Potency result is “inactive”.
Turning to `CNc1nc(Cc2ccccc2)nc2c1CCNC[C@@H]2C`, the Potency result was “inactive”.
Same read-out and setting: under `CCCC/C=C\CCCCCc1cc(=O)c2ccccc2n1C` stands “inactive”; under `CCN(CCN(C)C)C(=O)CNCc1cc(C(N)=O)ccn1`, “inactive”; under `COc1cc(O)c2c(c1)C1(OC2=O)C(C)=CC(=O)C1O` (stereo unspecified), “inactive”.
Turning to `COC(=O)c1ccccc1O[C@@H]1O[C@H](CO[C@@H]2OC[C@@H](O)[C@H](O)[C@H]2O)[C@@H](O)[C@H](O)[C@H]1O`, the Potency entry is “inactive”.
On the same count and under the same terms, under `COc1c2c(c(C)c3c1C(=O)OC3)OC1(C)CC(O)C34OC(O)(CCC3(C)C1C2)OC4(C)C` (stereo unspecified) stands “inactive”.
Still for that read-out and setting: then `Nc1nc2c(nc(Sc3ccc(Cl)cc3)n2[C@@H]2O[C@@H]3COP(=O)(O)O[C@H]3[C@H]2O)c(=O)[nH]1`, with “inactive”.
Same read-out and setting: then `CC1=C2C3OC(=O)C(C)C3(O)CCC2(C)CCC1` (stereo unspecified), with “inactive”; and `COC(=O)C1=COC(O[C@@H]2O[C@H](CO)[C@@H](O)[C@H](O)[C@H]2O)[C@@H]2[C@@](C)(O)[C@@H](OC(=O)/C=C/c3ccccc3)C[C@]12O` (stereo partly specified), with “inactive”.
On to `C[C@@H]1O[C@@H](O[C@H]2[C@@H]3C=CO[C@@H](O[C@@H]4O[C@H](CO)[C@@H](O)[C@H](O)[C@H]4O)[C@@H]3[C@@]3(CO)O[C@@H]23)[C@H](O)[C@H](OC(=O)/C=C/c2ccc(O)cc2)[C@H]1OC(=O)/C=C/c1ccc(O)cc1`, for which the Potency result was “inactive”.
The same measure, in the same setting: under `COc1ccc(CCC(=O)O)c(O[C@@H]2O[C@H](CO)[C@@H](O)[C@H](O)[C@H]2O)c1` stands “inactive”; under `CC1C2=CC(=O)OC2(O)CC2C1C(OC(=O)c1ccccc1)C(OC(=O)c1ccccc1)C1(O)C2(C)CCC(O)C1(C)C(=O)O` (stereo unspecified), “inactive”.
In the case of `C=C1CCC2(OC1)OC1CC3C4CC=C5CC(O)CC(O[C@@H]6OC[C@H](OC(=O)C(O)C(C)CC)[C@H](O)[C@H]6O[C@@H]6O[C@@H](C)[C@H](O)[C@@H](O)[C@H]6O)C5(C)C4CCC3(C)C1C2C` (stereo partly specified), the activity change, negative = viability loss was -3.21% [at 9.23 µM].
Consider `CC(=O)OC12CC(C)C(O)C1/C=C(/COC1OC(CO)C(O)C(O)C1O)CCC1C(/C=C(\C)C2=O)C1(C)C` (stereo unspecified), for which the Potency entry was “inactive”.
Take `C=C(CCO)C(=O)OCC1OCC(OC(=O)C(=C)CCO[C@@H]2O[C@H](COC(=O)C(=C)CCO[C@@H]3O[C@H](CO)[C@@H](O)[C@H](O)[C@H]3O)[C@@H](O)[C@H](O)[C@H]2O)C(O)C1O` (stereo partly specified): the Potency result was “inactive”.
Still for that read-out and setting: under `OC[C@H]1O[C@@H](OCc2ccccc2)[C@H](O)[C@@H](O)[C@@H]1O` stands “inactive”.
Take `CC(C)CC(=O)O[C@@H]1O[C@H](CO)[C@@H](O[C@H]2O[C@H](C)[C@@H](N[C@H]3C=C(CO)[C@@H](O[C@H]4O[C@H](CO)[C@@H](O[C@H]5O[C@H](CO)[C@@H](O[C@H]6O[C@H](CO)[C@@H](O)[C@H](O)[C@H]6O)[C@H](O)[C@H]5O)[C@H](O)[C@H]4O)[C@H](O)[C@H]3O)[C@H](O)[C@H]2O)[C@H](O)[C@H]1O`: the activity change, negative = viability loss was 3.07% [at 9.23 µM].
As to `C=C1C(O)C(O)C2(CC3C(C)=CCC4C(C)(C(=O)O)CCCC34C)OC2C1O` (stereo unspecified), the Potency result is “inactive”.
As to `CC1=C2C(=O)C=C(CO)C2C2OC(=O)C(CS(=O)(=O)O)C2C(OC(=O)Cc2ccc(O)cc2)C1` (stereo unspecified), the Potency result is “inactive”.
As for `CC1CCC2(C(=O)O)CCC3(C)C(=CCC4C5(C)C[C@@H](O)[C@@H](O)C(C)(CO)C5CCC43C)C2C1(C)O` (stereo partly specified), the Potency is 6.32 µM (active).
Still for that read-out and setting: then `CC1=C2CC(=O)C(C)CC/C=C(\C)CC2OC1=O` (stereo unspecified), with “inactive”; and `O=C(O)c1ccncc1Nc1nn(CCN2CCC(F)(F)CC2)c2ccc(F)cc12`, with “inactive”.

The values are drawn from PubChem BioAssay (NCATS).
